Results: PubChem BioAssay (EPA / NIEHS)
Inconclusive results are not listed. Activity calls are given as the source filed them. Rule for the calls, unless noted: active = hit-call score of the fitted dose curve at least 0.9, where 1 is the maximum; inactive = score below 0.9.

Key:
[1] = ATG_NFI_CIS: Attagene CIS-FACTORIAL HepG2 Assay for human Nuclear Factor I (NFI) (AID 2282989); details: HepG2 cis-regulatory reporter, NFI response element transcription; actives raise or lower the signal
In short: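 Read-out: reporter mRNA via RT-PCR plus capillary electrophoresis with fluorescence detection. Transiently transfected HepG2 (endogenous TF activity on cis promoters), 24 h compound exposure; gain or loss of signal fitted against DMSO.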

[2] = molecular target: Myc proto-oncogene protein (Homo sapiens) (UniProt P01106); test: ATG_Myc_CIS: Attagene CIS-FACTORIAL HepG2 Assay for human Myelocytomatosis (Myc) Proto-Oncogene Transcription Factor (AID 2282990); details: HepG2, Attagene cis-reporter transcription factor activity; actives raise or lower the signal
In short: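 After 24 h chemical treatment of HepG2 cells carrying multiplexed cis-regulated reporter constructs, reporter transcripts quantified by RT-PCR and capillary electrophoresis of fluorescent fragments. Gain or loss fitted against DMSO baseline.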

[3] = ATG_NF_kB_CIS: Attagene CIS-FACTORIAL HepG2 Assay for human Nuclear Factor Kappa B (NF-kB) (AID 2282991); details: HepG2 Attagene cis-factorial NF-kB reporter mRNA; actives raise or lower the signal
In short: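 Measures mRNA induction of an NF-kB-responsive cis-element reporter in HepG2 cells transfected with multiple reporter units, sampled 24 h post-dosing; quantified by fluorescence after RT-PCR and capillary electrophoresis, fitted for activation or inhibition against DMSO.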

[4] = ATG_NRF2_ARE_CIS: Attagene CIS-FACTORIAL HepG2 Assay for human Nuclear Factor Erythroid 2 Related Factor 2 (NFR2) response to Antioxidant Response Elements (ARE) (AID 2282992); details: HepG2 Attagene ARE/NRF2 reporter, transcription factor activity; actives raise or lower the signal;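 for AC50: reporter mRNA level measured by RT-PCR and capillary electrophoresis fluorescence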
In short: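 Fluorescence intensity of reporter-specific cDNA fragments, separated by capillary electrophoresis, reflects mRNA induction in transfected HepG2 cells at 24 h. Activity is fitted bidirectionally, DMSO serving as baseline.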

[5] = molecular target: Cellular tumor antigen p53 (Homo sapiens) (UniProt P04637); test: ATG_p53_CIS: Attagene CIS-FACTORIAL HepG2 Assay for human p53 Transcription Factor (AID 2282994); details: HepG2 p53 cis-element reporter, Attagene mRNA; actives raise or lower the signal
In short: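 Transiently transfected HepG2 (multiple cis reporter transcription units); exposure 24 h; reporter RNA via RT-PCR, 6-FAM extension, 2 h HpaI digest at 37 C, CE detection; DMSO baseline.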

[6] = BSK_3C_uPAR: BioMAP Diversity Plus: 3C Assay for Urokinase-type plasminogen activator receptor (uPAR) Biomarker Activity (AID 2282998); details: BioMAP 3C HUVEC, uPAR biomarker ELISA; actives raise or lower the signal
In short: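 HUVEC primary cells; 24 h post-dose; uPAR by ELISA; gain or loss of signal fitted bidirectionally vs DMSO baseline.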

[7] = BSK_3C_VCAM1: BioMAP Diversity Plus: 3C Assay for Vascular cell adhesion molecule 1 (VCAM1) Biomarker Activity (AID 2282999); details: BioMAP 3C HUVEC, VCAM1 ELISA, cytokine-stimulated; actives raise or lower the signal
In short: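 Activity fitted in both directions relative to DMSO, with ELISA measurement of the surface marker on primary HUVEC (3C) at 24 h post-treatment; parallel SRB staining (0.1% SRB, TCA-fixed, 560 nm) flagged overt cytotoxicity.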

[8] = BSK_4H_Eotaxin3: BioMAP Diversity Plus: 4H Assay for Eotaxin 3 Biomarker Activity (AID 2283000); details: primary human endothelial cells (HUVEC); actives raise or lower the signal
In short: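 ELISA quantitation of CCL26 (Eotaxin-3) protein from chemically dosed human vascular endothelial cells at 24 h; increases and decreases both scored relative to DMSO-treated baseline.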

[9] = read-out: Intercellular Adhesion Molecule 1 (ICAM1), ICAM1 (gene 3383); test: BSK_3C_ICAM1: BioMAP Diversity Plus: 3C Assay for Intercellular Adhesion Molecule 1 (ICAM1) Biomarker Activity (AID 2283003); details: primary human endothelial cells (HUVEC); actives raise or lower the signal
In short: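 ELISA readout of ICAM1 in human umbilical vein endothelial cells in the 3C system, taken 24 h post-dose. Gain or loss of signal versus DMSO was fitted in both directions, with SRB total-protein staining run in parallel.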

[10] = BSK_3C_Proliferation: Cell Proliferation Assessment in the BioMAP Diversity Plus: 3C Assay (AID 2283006); details: primary human endothelial cells (HUVEC);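 for AC50: potency may reflect either rise or fall in cell number versus DMSO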
In short: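 Proliferation as total protein: sulforhodamine B (0.1%) stain of TCA-fixed subconfluent human umbilical vein endothelial cells, absorbance 560 nm, 48 h after dosing. Activity fitted in both directions against DMSO baseline.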

[11] = molecular target: Peroxisome proliferator-activated receptor gamma (Homo sapiens) (UniProt P37231); test: ATG_PPARg_TRANS: Attagene TRANS-FACTORIAL HepG2 Assay for human Peroxisome Proliferator-activated Receptor-gamma (PPARg) (AID 2283007; active = hit-call score of the fitted dose curve at least 0.9, where 1 is the maximum)
In short: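 Gain-of-signal endpoint relative to DMSO, derived from reporter mRNA levels quantified by RT-PCR and capillary electrophoresis. Cells were HepG2 transiently expressing a chimeric NR-Gal4 construct with GAL4-UAS reporters, exposed to chemicals for 24 h.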

[12] = molecular target: Nuclear receptor subfamily 1 group I member 2 (Homo sapiens) (UniProt O75469); test: ATG_PXR_TRANS: Attagene TRANS-FACTORIAL HepG2 Assay for human Pregnane X Receptor (PXR) (AID 2283008; active = hit-call score of the fitted dose curve at least 0.9, where 1 is the maximum)
In short: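 Transient HepG2 transfectants carrying multiplexed reporter transcription units; PXR activity read through a Gal4 chimera. 24 h exposure. RT-PCR/CE fluorescence; upward curve fit referenced to DMSO.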

[13] = ATG_Oct_MLP_CIS: Attagene CIS-FACTORIAL HepG2 Assay for human Octamer-Binding Transcription Factor (Oct) (AID 2282993); details: HepG2 Attagene cis-factorial Oct reporter, mRNA; actives raise or lower the signal
In short: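 Read-out: reporter mRNA via RT-PCR plus capillary electrophoresis of 6-FAM-labelled fragments. Transiently transfected HepG2, 24 h exposure, endogenous TF activity on cis elements. Gain or loss of signal fitted relative to DMSO.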

[14] = molecular target: human Peroxisome Proliferator-activated Receptor alpha (PPARa), PPARA (gene 5465) (UniProt Q07869); test: ATG_PPARa_TRANS: Attagene TRANS-FACTORIAL HepG2 Assay for human Peroxisome Proliferator-activated Receptor alpha (PPARa) (AID 2283001; active = hit-call score of the fitted dose curve at least 0.9, where 1 is the maximum)
In short: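 Reporter transcripts quantified by RT-PCR plus capillary electrophoresis after 24 h treatment, fitted upward relative to DMSO. Cells: human HepG2 transiently carrying multiple GAL4-UAS reporter units driven by NR-Gal4 chimeras.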

[15] = molecular target: human RAR-related Orphan Receptor beta (RORb), RORB (gene 6096) (UniProt Q92753); test: ATG_RORb_TRANS: Attagene TRANS-FACTORIAL HepG2 Assay for human RAR-related Orphan Receptor beta (RORb) (AID 2283010; active = hit-call score of the fitted dose curve at least 0.9, where 1 is the maximum)
In short: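 Read-out is reporter mRNA induction, quantified by RT-PCR with fluorescent capillary electrophoresis, 24 h post-dose in transiently transfected HepG2 expressing exogenous NR-Gal4 chimera. Activity fitted upward versus DMSO.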

[16] = molecular target: human Peroxisome Proliferator-activated Receptor delta (PPARd), PPARD (gene 5467) (UniProt Q03181); test: ATG_PPARd_TRANS: Attagene TRANS-FACTORIAL HepG2 Assay for human Peroxisome Proliferator-activated Receptor delta (PPARd) (AID 2283002; active = hit-call score of the fitted dose curve at least 0.9, where 1 is the maximum)
In short: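 Read-out is induced reporter mRNA, quantified by RT-PCR with fluorescent labelling and capillary electrophoresis after 24 h dosing. Cells are HepG2 transiently carrying multiple GAL4-UAS reporter units driven by exogenous NR-GAL4 chimeras; DMSO serves as baseline.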

[17] = molecular target: Retinoic acid receptor alpha (Homo sapiens) (UniProt P10276); test: ATG_RARa_TRANS: Attagene TRANS-FACTORIAL HepG2 Assay for human Retinoic Acid Receptor alpha (RARa) (AID 2283005; active = hit-call score of the fitted dose curve at least 0.9, where 1 is the maximum)
In short: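 Reporter transcripts, measured by RT-PCR with fluorescent labeling and capillary electrophoresis after 24 h dosing, reflect activity of an exogenous human RARa–GAL4 fusion in transiently transfected HepG2. Fitted for increase relative to DMSO.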

Measured: AC50

Chain of human RAR-related Orphan Receptor beta (RORb), RORB (gene 6096) (Q92753 whole entry, looked up, the tested form may be a part): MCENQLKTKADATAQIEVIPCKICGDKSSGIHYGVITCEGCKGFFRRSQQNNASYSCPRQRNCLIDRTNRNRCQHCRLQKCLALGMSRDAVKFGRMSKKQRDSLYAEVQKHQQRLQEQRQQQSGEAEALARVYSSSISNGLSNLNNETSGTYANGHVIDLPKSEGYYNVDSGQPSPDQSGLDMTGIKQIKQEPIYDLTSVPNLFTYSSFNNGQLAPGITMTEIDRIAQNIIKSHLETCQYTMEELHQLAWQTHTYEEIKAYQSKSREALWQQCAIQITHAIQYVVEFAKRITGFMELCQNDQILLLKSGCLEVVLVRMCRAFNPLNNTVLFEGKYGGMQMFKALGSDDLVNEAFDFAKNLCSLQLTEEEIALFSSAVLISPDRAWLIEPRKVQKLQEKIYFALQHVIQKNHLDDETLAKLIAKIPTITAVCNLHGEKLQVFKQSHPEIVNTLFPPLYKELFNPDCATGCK
Chain of Peroxisome proliferator-activated receptor gamma (Homo sapiens) (P37231 whole entry, looked up, the tested form may be a part): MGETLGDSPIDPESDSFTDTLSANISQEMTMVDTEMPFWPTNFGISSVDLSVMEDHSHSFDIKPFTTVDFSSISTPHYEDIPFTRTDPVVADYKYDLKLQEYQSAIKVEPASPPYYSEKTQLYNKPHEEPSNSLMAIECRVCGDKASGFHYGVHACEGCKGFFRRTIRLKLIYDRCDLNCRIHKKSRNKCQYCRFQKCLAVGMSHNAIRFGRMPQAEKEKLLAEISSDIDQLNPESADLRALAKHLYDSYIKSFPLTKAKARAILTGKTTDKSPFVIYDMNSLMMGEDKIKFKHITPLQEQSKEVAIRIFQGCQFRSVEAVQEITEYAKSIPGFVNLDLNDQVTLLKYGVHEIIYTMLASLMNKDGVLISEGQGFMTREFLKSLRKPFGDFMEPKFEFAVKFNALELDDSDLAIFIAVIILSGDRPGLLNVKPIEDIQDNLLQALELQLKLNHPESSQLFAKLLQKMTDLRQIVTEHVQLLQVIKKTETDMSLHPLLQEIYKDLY
Chain of Nuclear receptor subfamily 1 group I member 2 (Homo sapiens) (O75469 whole entry, looked up, the tested form may be a part): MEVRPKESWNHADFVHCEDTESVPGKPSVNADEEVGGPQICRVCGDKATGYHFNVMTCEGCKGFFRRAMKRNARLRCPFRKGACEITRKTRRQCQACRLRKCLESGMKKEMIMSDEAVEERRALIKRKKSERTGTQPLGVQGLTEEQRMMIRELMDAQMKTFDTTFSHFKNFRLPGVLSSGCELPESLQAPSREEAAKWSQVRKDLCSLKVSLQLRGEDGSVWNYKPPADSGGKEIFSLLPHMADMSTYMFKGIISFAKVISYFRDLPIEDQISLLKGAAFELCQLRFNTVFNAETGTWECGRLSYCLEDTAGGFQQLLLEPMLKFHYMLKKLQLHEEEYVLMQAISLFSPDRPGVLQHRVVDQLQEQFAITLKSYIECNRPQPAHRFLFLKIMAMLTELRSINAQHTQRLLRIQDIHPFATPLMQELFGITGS
Chain of human Peroxisome Proliferator-activated Receptor delta (PPARd), PPARD (gene 5467) (Q03181 whole entry, looked up, the tested form may be a part): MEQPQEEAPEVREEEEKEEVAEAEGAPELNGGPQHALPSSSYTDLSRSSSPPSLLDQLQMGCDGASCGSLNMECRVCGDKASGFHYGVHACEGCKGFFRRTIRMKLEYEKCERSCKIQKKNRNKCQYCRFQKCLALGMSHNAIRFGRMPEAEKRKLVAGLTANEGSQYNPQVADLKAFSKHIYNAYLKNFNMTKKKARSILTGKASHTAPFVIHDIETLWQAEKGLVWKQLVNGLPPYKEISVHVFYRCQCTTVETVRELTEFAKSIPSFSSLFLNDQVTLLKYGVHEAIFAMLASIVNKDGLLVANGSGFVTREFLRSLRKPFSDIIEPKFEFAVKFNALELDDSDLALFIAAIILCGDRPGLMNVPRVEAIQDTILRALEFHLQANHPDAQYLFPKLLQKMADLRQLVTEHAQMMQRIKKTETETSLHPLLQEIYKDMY
Chain of Cellular tumor antigen p53 (Homo sapiens) (P04637 whole entry, looked up): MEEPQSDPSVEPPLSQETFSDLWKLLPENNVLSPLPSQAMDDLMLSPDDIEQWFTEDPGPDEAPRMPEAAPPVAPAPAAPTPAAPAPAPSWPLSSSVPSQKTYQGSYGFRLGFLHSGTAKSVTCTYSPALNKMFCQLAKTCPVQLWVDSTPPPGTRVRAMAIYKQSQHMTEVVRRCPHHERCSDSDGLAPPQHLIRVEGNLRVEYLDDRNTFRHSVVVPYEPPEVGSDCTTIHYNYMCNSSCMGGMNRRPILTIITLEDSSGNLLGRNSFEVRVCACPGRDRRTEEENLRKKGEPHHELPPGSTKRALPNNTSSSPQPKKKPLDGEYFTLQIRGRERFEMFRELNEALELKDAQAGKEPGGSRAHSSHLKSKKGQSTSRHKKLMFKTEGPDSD
Chain of human Peroxisome Proliferator-activated Receptor alpha (PPARa), PPARA (gene 5465) (Q07869 whole entry, looked up, the tested form may be a part): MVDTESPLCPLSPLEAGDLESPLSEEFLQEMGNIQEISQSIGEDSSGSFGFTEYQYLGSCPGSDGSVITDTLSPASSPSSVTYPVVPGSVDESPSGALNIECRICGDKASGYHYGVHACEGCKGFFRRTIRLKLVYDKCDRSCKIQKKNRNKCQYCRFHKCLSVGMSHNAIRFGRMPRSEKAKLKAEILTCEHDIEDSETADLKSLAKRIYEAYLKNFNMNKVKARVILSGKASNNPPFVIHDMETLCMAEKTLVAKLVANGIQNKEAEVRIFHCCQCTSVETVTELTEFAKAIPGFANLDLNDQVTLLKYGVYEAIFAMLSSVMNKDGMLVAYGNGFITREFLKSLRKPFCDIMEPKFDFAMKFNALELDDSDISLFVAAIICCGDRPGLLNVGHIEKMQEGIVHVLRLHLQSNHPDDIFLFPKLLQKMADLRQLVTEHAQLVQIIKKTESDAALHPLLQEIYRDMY
Chain of Myc proto-oncogene protein (Homo sapiens) (P01106 whole entry, looked up, the tested form may be a part): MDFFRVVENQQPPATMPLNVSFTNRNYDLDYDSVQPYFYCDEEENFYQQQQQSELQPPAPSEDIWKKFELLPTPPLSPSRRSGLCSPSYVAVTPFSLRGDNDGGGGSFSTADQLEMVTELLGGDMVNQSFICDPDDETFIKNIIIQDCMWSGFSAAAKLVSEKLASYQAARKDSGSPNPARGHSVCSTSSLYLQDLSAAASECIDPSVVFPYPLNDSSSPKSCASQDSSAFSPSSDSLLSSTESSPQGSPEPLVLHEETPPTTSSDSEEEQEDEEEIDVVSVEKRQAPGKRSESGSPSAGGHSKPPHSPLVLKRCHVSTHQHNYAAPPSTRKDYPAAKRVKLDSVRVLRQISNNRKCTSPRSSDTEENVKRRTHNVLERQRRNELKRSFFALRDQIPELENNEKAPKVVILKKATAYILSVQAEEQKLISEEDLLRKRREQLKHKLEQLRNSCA
Chain of Retinoic acid receptor alpha (Homo sapiens) (P10276 whole entry, looked up, the tested form may be a part): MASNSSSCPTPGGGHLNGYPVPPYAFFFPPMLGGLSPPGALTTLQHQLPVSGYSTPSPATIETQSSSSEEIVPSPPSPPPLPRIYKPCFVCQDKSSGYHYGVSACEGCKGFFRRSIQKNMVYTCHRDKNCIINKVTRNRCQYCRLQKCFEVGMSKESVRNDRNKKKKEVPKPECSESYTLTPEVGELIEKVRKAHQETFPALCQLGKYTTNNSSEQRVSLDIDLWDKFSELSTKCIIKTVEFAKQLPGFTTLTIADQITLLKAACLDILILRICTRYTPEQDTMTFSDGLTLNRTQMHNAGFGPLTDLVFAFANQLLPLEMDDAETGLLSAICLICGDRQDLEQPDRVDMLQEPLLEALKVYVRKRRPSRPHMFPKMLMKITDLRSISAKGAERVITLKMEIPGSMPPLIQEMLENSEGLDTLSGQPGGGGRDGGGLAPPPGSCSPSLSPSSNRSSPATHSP

CC(=O)Nc1ccccc1O
inactive: [1] | [2] | [3] | [4] | [5] | [6] | [7] | [8] | [9] | [10] | [11] | [12]

Cc1c(N(C)C)c(=O)n(-c2ccccc2)n1C
inactive: [1] | [2] | [3] | [4] | [13] | [14] | [12] | [15]

[Ca+2]
inactive: [1] | [2] | [3] | [4] | [13] | [16] | [17] | [12]

COc1cc(C)cc(O)c1
inactive: [1] | [2] | [3] | [4] | [13] | [14] | [16] | [12] | [15]

CN(C)c1ccc(O)c2c1C[C@H]1C[C@H]3[C@H](N(C)C)C(=O)C(C(N)=O)=C(O)[C@@]3(O)C(=O)C1=C2O
inactive: [1] | [2] | [3] | [4] | [13] | [16] | [12] | [15]

O=[N+]([O-])c1ccc(C=Cc2ccc([N+](=O)[O-])cc2S(=O)(=O)O)c(S(=O)(=O)O)c1
inactive: [1] | [2] | [3] | [4] | [13] | [15]

OCc1cccnc1
inactive: [1] | [2] | [3] | [4] | [13] | [14] | [12]

CC(c1cc2ccccc2s1)N(O)C(N)=O (stereo unspecified)
inactive: [1] | [2] | [3] | [4] | [13] | [16] | [12]

Cc1ccc2n[nH]nc2c1
inactive: [1] | [2] | [3] | [4] | [5] | [6] | [7] | [8] | [14] | [16] | [9] | [10] | [11] | [12]

N#Cc1nc(Cl)c(Cl)c(Cl)c1Cl
inactive: [2] | [15]
active: [1] 6.05 µM | [3] 4.63 µM | [4] 0.885 µM | [13] 2.54 µM

CN(CCOc1ccc(CC2SC(=O)NC2=O)cc1)c1ccccn1 (stereo unspecified)
inactive: [1] | [2] | [3] | [5] | [7] | [9]
active: [4] 15.1 µM | [6] 6.93 µM | [8] 3.97 µM | [10] 7.9 µM | [12] 5.11 µM

CC(=O)OCCOC(C)=O
inactive: [1] | [2] | [3] | [4] | [13] | [5] | [15]

Nc1nc2ccc([N+](=O)[O-])cc2s1
active: [4] 56.5 µM | [11] 29.7 µM
inactive: [1] | [2] | [3] | [13] | [14] | [12]
